High-throughput results (PubChem)
MRP-1 activ: activates MRP-1; H69AR cells + doxorubicin, viability rescue, CellTiter-Glo; 0.61% of 140,000 active; viability increase, % at 10 µM;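 active means viability gain under doxorubicin at or above a set limit, the compound median plus 3 SD, cut at about 4.7% in these data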;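 further: MRP-1 overexpressing cells given doxorubicin 25 µM after compound pretreatment; 18-22 h compound pretreatment then 72 h with doxorubicin before readout; 0% = doxorubicin-only wells and 100% = vehicle-treated cells without doxorubicin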
CYP2C19 inh: inhibitors of human CYP2C19; AID 778; P33261; 21% of 96,000 active; inhibition, % at 5 µM; CYP2C19 Supersomes, luciferin-H EGE luminescence, 30 min;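 active means CYP2C19 inhibition above a set limit at 5 µM in the primary screen, cut at about 50% in these data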;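 further: plate controls were negative control wells for no effect and 2.5 mM tranylcypromine positive control for full effect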
Target sequence (P33261 whole entry, looked up): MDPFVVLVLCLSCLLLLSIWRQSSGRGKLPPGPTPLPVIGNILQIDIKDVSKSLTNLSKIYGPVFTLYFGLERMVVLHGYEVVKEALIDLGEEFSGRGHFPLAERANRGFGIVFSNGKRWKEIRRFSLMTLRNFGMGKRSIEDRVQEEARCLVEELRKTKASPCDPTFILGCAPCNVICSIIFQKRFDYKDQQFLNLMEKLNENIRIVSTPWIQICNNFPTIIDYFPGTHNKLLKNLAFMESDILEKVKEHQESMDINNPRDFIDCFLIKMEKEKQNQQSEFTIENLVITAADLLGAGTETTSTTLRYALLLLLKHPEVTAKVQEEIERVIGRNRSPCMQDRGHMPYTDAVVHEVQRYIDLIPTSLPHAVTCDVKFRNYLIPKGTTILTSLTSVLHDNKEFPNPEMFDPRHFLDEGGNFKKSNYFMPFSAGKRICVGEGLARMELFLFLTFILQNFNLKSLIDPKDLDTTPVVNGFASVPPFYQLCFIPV
MRP reversal: MRP-mediated drug resistance reversal; H69AR cells + 2 uM doxorubicin, CellTiter-Glo, 72 h; 0.04% of 85,000 active; differential viability (reversal), % at 10 µM;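 active means viability drop by adding the cancer drug above about 55%, with treated viability meeting a 40% cutoff, limit read from the data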;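 further: viability without doxorubicin minus viability with 2 µM doxorubicin for each compound; larger differential means the compound sensitizes cells more to doxorubicin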
CYP2C9 act: CYP2C9 (human) activation; AID 1024; activation factor at 5 µM; 1.4% of 96,000 active; recombinant CYP2C9, luciferin-H conversion, luminescence; stronger effect = higher value; factor 1 = untreated enzyme, 0 = blocked;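 active means activation factor of 2 or more for CYP2C9 at a 5 µM dose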;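 further: 0 = sulfaphenazole-blocked wells and 1 = vehicle-only wells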
CYP2C9 inhib: blocks human cytochrome P450 2C9; P11712; CYP2C9 Supersomes, luciferin-H conversion, luminescence; inhibition, % at 5 µM; 20% of 96,000 active; AID 777;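 active means blocking of liver enzyme CYP2C9 beyond about 50% at 5 µM, limit read from the data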
CYP2C19 activ: increases human CYP2C19 enzyme activity; 96,000 tested, under 10 active; recombinant CYP2C19, luciferin-H EGE luminescence; stronger effect = higher value; 0 = fully inhibited enzyme, 1 = untreated enzyme; AID 1025; activation factor at 5 µM;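 active means activation factor of at least 2 at 5 µM in the primary screen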;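 further: 0 = wells with 2.5 mM tranylcypromine and 1 = vehicle-only wells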
An asterisk follows results filed as active; . = no result given. Most compounds without a hit are left out; they make up all but 21% or so of the library.

SMILES	MRP-1 activ	CYP2C19 inh	MRP reversal	CYP2C9 act	CYP2C9 inhib	CYP2C19 activ
COc1cc2c(cc1OC)C(C)N(C(=O)c1cc3ccccc3o1)CC2 (configuration not stated)	-2.0	41.9	-8.7	0.7	32.9	0.6
CCn1c(CNc2ccc(OC)cc2)nnc1SCC(=O)Nc1ccc(F)cc1	-3.1	.	-2.9	.	.	.
Cn1c(NCc2ccccc2)nc2c1c(=O)n(Cc1ccccc1)c(=O)n2C	0.3	40.7	16.9	0.7	33.3	0.6
c1ccc2[nH]c(CN3CCN(c4ncnc5c4oc4ccccc45)CC3)nc2c1	-5.1	38.3	-12.5	0.4	55.0*	0.6
O=C(Nc1cccnc1)C1(c2ccc(Cl)cc2)CCCC1	-1.9	80.6*	12.4	0.7	32.9	0.2
CCOC(=O)C1=C(C)NC2=C(C(=O)CC(C)(C)C2)C1c1coc2ccccc2c1=O (configuration not stated)	-0.1	.	-6.6	.	.	.
O=c1ccn(-c2cccc(C(F)(F)F)c2)nc1-c1ccn(-c2cccc(Cl)c2)n1	-3.7	27.6	.	0.5	52.2*	0.7
Cc1csc2nc(CCNS(=O)(=O)c3ccc4c(c3)OCCO4)cn12	-1.8	61.5*	4.4	1.5	-51.5	0.4
Cc1ccccc1NC(=S)NC(NC(=O)c1ccco1)C(Cl)(Cl)Cl (configuration not stated)	-2.9	.	.	.	.	.
CCOC(=O)N1CCN(Cc2nc3c(c(=O)n(C)c(=O)n3C)n2Cc2ccc(F)cc2)CC1	-2.4	-6.8	5.0	1.2	-23.1	1.1
O=C(c1cnc(N2CCN(c3ncccn3)CC2)c2ccccc12)N1CCN(c2ncccn2)CC1	-2.3	41.9	2.5	0.4	64.0*	0.6
Cc1ccc(S(=O)(=O)NCCn2c(C)cc3ccccc32)cc1	-4.6	66.7*	1.4	0.3	68.4*	0.3
CCOc1ccc(CNC(=O)C2CCN(S(=O)(=O)CC)CC2)cc1OC	-1.9	-7.3	-26.6	1	-4.5	1.1
Clc1ccc(C(c2nnnn2CCc2ccccc2)N2CCSCC2)cc1 (configuration not stated)	-1.5	80.0*	13.5	0.2	78.7*	0.2
CCOC(=O)c1cccc(NC(=O)CCc2nc(-c3ccccc3F)no2)c1	1.9	7.3	.	0.8	16.9	0.9
CCOC(=O)c1sc(NC(=O)CSc2nnc(C)s2)c(C(=O)OCC)c1C	-0.1	62.1*	7.2	0.1	88.1*	0.4
COCC(=O)N(CCc1ccc(OC)cc1)Cc1nc2ccccc2c(=O)[nH]1	0.9	47.3	1.9	0.8	21.7	0.5
CN(C)c1cc(O)c(C(=S)Nc2ccccc2)c(N(C)C)c1	-4.5	79.3*	-9.1	0.9	5.0	0.2
CCOC(=O)C1(c2ccccc2)NC(c2ccccc2C)C2C(=O)N(c3ccc4c(c3)OCO4)C(=O)C21 (configuration not stated)	-3.8	.	41.9	.	.	.
CC(=O)c1sc(NC(=O)C2(F)C(F)(F)C(F)(F)C(F)(F)C(F)(F)C2(F)F)nc1C	-2.8	-6.0	-10.0	0.2	84.8*	1.1
N#CCCCSc1nnnn1-c1cccc(Cl)c1	0.5	80.3*	14.1	1.1	-12.8	0.2
Cc1c(Br)c([N+](=O)[O-])nn1CC(=O)N1CCCc2ccccc21	-1.2	12.9	.	0.6	37.6	0.9
O=C(CCCCCCCC(=O)NNC(=O)Nc1ccccc1)NNC(=O)Nc1ccccc1	-1.6	.	.	.	.	.
CCOc1ccc2nc(NS(C)(=O)=O)sc2c1	-2.4	-0.9	1.4	0.7	28.9	1
CCOC(=O)CNC(=O)CSc1nc(C)cc(C)c1C#N	0.0	82.6*	5.8	1.9	-91.5	0.2
SMILES	MRP-1 activ	CYP2C19 inh	MRP reversal	CYP2C9 act	CYP2C9 inhib	CYP2C19 activ
Cc1ccc(C2=NC3(CCCCC3)N=C2SCC(=O)Nc2ccc3c(c2)OCCO3)cc1	-4.0	.	.	.	.	.
NC(=O)[C@@H]1CCOc2c(I)cc([N+](=O)[O-])cc2C(=O)N[C@@H](CO)C(=O)NCC(=O)N1	0.1	.	.	.	.	.
CN1CCN(/C=N/c2c(C#N)cnn2C)CC1	-2.3	-12.6	1.7	1	-3.1	1.1
Cn1c(/C=N/NC(=O)c2ccccc2Br)nc2ccccc21	-2.4	69.2*	.	0.4	61.7*	0.3
CCCn1c(CNc2ccc(Br)cc2)nc2ccccc21	-0.8	98.0*	16.3	0.1	92.4*	0
O=C(CSc1nc2ccccc2o1)NCc1ccco1	-3.3	71.7*	8.2	1	-0.5	0.3
COc1cccc(Nc2ncccc2C(=O)Nc2ccccc2)c1	-3.6	22.2	-16.2	0.7	25.4	0.8
Cc1ccc(CCNC(=O)C2CCCN(S(=O)(=O)c3cccs3)C2)cc1 (configuration not stated)	0.7	12.7	9.7	0.3	72.4*	0.9
c1ccc2c(c1)OCCOCCOCCOCCOCCOc1ccccc1OCCOCCOCCO2	-5.3	.	.	.	.	.
Cc1cccc(-c2c3c(=O)n(C)c(=O)n(C)c3cn2C(C)C)c1	-1.1	21.9	-4.1	0.4	57.0*	0.8
Cc1ccc(CNC(=O)C2CCCN(S(=O)(=O)c3c(C)noc3C)C2)cc1 (configuration not stated)	-4.5	-13.1	12.6	1	-4.5	1.1
O=C(Nc1ccccc1N(C(=O)c1ccco1)S(=O)(=O)c1cccs1)c1ccco1	-1.0	29.0	.	0.3	74.8*	0.7
N#CC1=C(N)NC(SCc2ccc(F)cc2)=C(C#N)C12CCCCC2	-2.5	100.0*	-50.1	0	100.0*	0
S=C1NC(c2ccccc2)=NCN1c1ccc(Cl)cc1	-1.9	80.0*	18.5	0.6	41.7	0.2
Cc1ccsc1-c1nc(CSCC(=O)N2CCN(c3ccccc3)CC2)c(C)o1	-0.9	62.6*	-3.8	0.8	23.9	0.4
COc1cccc(C(=O)N2CCCc3ccccc32)c1	-1.7	86.8*	-3.5	0.9	10.2	0.1
CCc1nc(SCC(=O)N2CCC(C)CC2)c2c(=O)n(C)c(=O)n(C)c2n1	-0.2	.	14.3	.	.	.
O=C(Nc1nccs1)C1CCCN(S(=O)(=O)c2cccnc2)C1 (configuration not stated)	-0.9	46.2	-2.7	0.6	36.6	0.5
CCN(CC)C(=O)c1cc2sc3ccccc3c2s1	-0.1	27.1	15.6	2.4*	-135.6	0.7
Cc1cc(F)c(F)c(C(=O)N2CCN(C)CC2)c1Cl	-1.6	8.8	-3.4	2.2*	-122.7	0.9
CCn1c(CNc2ccc(F)cc2)nnc1SCC(=O)Nc1ccc(OC)cc1OC	0.1	50.0*	28.1	0.9	11.2	0.5
Cc1ccc(N2CCCn3c2nc2c3c(=O)n(CC(=O)OCc3ccccc3)c(=O)n2C)cc1C	.	22.0	15.8	0.4	55.0*	0.8
O=S(=O)(c1cccc(S(=O)(=O)N2CCC(Cc3ccccc3)CC2)c1)N1CCOCC1	-3.3	.	3.1	.	.	.
